{"source": "PubChem BioAssay (NCI)", "note": "This is part of a sample that, as a whole, favours compounds with a hit. Of some 79,000 tested, about 15% had one in any assay. A number with no mark means an inactive call. Calls of active or inactive are those of the source. No stated cut-off is given here; in the data, active means growth inhibition above about 70%; inactive means the rest."}
{"assay": "NCI Yeast Anticancer Drug Screen. Data for the mlh1 rad18 strain (AID 175)", "settings": "S. cerevisiae mlh1 rad18 strain growth inhibition; at 50.0 µM; hits give high values", "experimental": "Growth inhibition of yeast strains with defined genetic alterations is measured as a screen for potential anti-cancer activity. Selected strains with alterations in DNA damage repair or cell cycle control were exposed to compounds and growth inhibition was measured relative to vehicle treated controls. The strain used in this assay is mlh1 rad18"}
{"compound": "O=C1NCC2CCCC1C2", "note": "(stereo not given)", "growth inhibition": "1.7%"}
{"compound": "O=S(Cc1ccccc1)/C(=C/NC(=S)Nc1cc(Cl)ccc1Cl)c1ccccc1", "note": "(stereo not given)", "growth inhibition": "7.1%"}
{"compound": "CC(C)(C)CC1(C)NC(=O)NC1=O", "note": "(stereo not given)", "growth inhibition": "8.45%"}
{"compound": "CC(=O)CSc1ncnc2nc[nH]c12", "growth inhibition": "-5.3%"}
{"compound": "CC(=O)C1C(=O)C(=O)N(c2ccc(Cl)c(Cl)c2)C1=O", "note": "(stereo not given)", "growth inhibition": "-24.9%"}
{"compound": "OC(CCN1CCCCC1)(c1ccccc1)c1ccccc1", "growth inhibition": "-18.4%"}
{"compound": "OCc1cccnc1", "growth inhibition": "5.75%"}
{"compound": "COCC(N)=O", "growth inhibition": "13.8%"}
{"compound": "C#CCSc1nnnn1-c1ccccc1", "growth inhibition": "12.4%"}
{"compound": "CC(=O)O[C@H]1CC[C@]2(C)C3=C(C(=O)C[C@H]2C1(C)C)[C@]1(C)CC[C@H]([C@H](C)CCC(=O)O)[C@@]1(C)CC3=O", "growth inhibition": "0.4%"}
{"compound": "CC(CC(CCC(=O)O)(c1ccccc1)c1ccccc1)N(C)C", "note": "(stereo not given)", "growth inhibition": "13.4%"}
{"compound": "CCCCOC(=O)c1ccccc1O", "growth inhibition": "20.5%"}
{"compound": "S=C(Sc1ccc(Cl)cc1)Sc1ccc(Cl)cc1", "growth inhibition": "24.1%"}
{"compound": "O=S(=O)(c1ccc(NC(=S)NCc2cccnc2)cc1)N1CCCCC1", "growth inhibition": "22.2%"}
{"compound": "S=C(NCc1ccccc1)N1CCC(CCCC2CCN(C(=S)NCc3ccccc3)CC2)CC1", "growth inhibition": "-7.35%"}
{"compound": "NC(=O)NCCO", "growth inhibition": "13.3%"}
{"compound": "O=C(O)c1cccc(-n2ncc(Cl)c(Cl)c2=O)c1", "growth inhibition": "19.6%"}
{"compound": "CCOC(=N)CC(=O)Nc1cccc(C)c1Cl", "growth inhibition": "-3.3%"}
{"compound": "O=C(O)c1ccccc1Cc1ccc2c(c1)CCCC2", "growth inhibition": "47.3%"}
{"compound": "CC(C)C(C)(C)C(=O)C(C)(C)C(C)(C)C", "growth inhibition": "7.95%"}
{"compound": "Cc1cc(Cl)cc(Cc2cc(Cl)cc(C)c2O)c1O", "growth inhibition": "20.6%"}
{"compound": "CCCOCc1cn[nH]n1", "growth inhibition": "-2.35%"}
{"compound": "COC(C(=O)C(O)C(C)O)C1Cc2cc3cc(OC4CC(OC5CC(O)C(O)C(C)O5)C(O)C(C)O4)c(C)c(O)c3c(O)c2C(=O)C1OC1CC(OC2CC(O)C(OC3CC(C)(O)C(O)C(C)O3)C(C)O2)C(O)C(C)O1", "note": "(stereo not given)", "growth inhibition": "11.8%"}
{"compound": "OC1Cc2ccccc2C1", "growth inhibition": "-18.6%"}
{"compound": "O=C(NCc1ccccc1)/C(=C/c1ccccc1)NC(=O)c1ccccc1", "growth inhibition": "-42.5%"}
{"compound": "Nc1ccc2c(c1)Cc1cc(N)c(N)cc1-2", "growth inhibition": "5.8%"}
{"compound": "O=C(O)CC1=CCCCC1", "growth inhibition": "6.9%"}
{"compound": "CCOC(=O)Nc1nccs1", "growth inhibition": "-4.6%"}
{"compound": "COc1ccc(C2CC(c3ccccc3)=Nc3ccccc3S2)cc1", "note": "(stereo not given)", "growth inhibition": "0.95%"}
{"compound": "CS(=O)CC(=N\\O)/C(CS(C)=O)=N\\O", "note": "(stereo not given)", "growth inhibition": "9.2%"}
{"compound": "O=C(N/N=C\\c1ccc(Cl)cc1Cl)c1ccncc1", "growth inhibition": "3.5%"}
{"compound": "C1=NCCc2ccccc21", "growth inhibition": "15.2%"}
{"compound": "C=C1CC2(OC1=O)C(=O)N(C)c1ccc(I)cc12", "note": "(stereo not given)", "growth inhibition": "91.2% (active)"}
{"compound": "COC(=O)C1(CC(C)=O)NC(=S)NC(=O)C1C#N", "note": "(stereo not given)", "growth inhibition": "-15.3%"}
{"compound": "CC(C)(CC(=O)O)CC(=O)O", "growth inhibition": "14.8%"}
{"compound": "COC1OC(CO)C(OC)C(O)C1O", "note": "(stereo not given)", "growth inhibition": "-2.2%"}
{"compound": "Cn1c(=O)c2[nH]c(CCCCC(=O)O)nc2n(C)c1=O", "growth inhibition": "4.2%"}
{"compound": "O=C(O)c1cc(I)ccc1O", "growth inhibition": "26.9%"}
{"compound": "CCCNS(=O)(=O)c1ccc(Cl)cc1", "growth inhibition": "-3.7%"}
{"compound": "NCC(O)C(O)C(O)C(O)CO", "note": "(stereo not given)", "growth inhibition": "0.95%"}
